Drawing on PubChem BioAssay (NCATS), this text covers Potency for 16 molecules.

The structures appear in SMILES notation. Inconclusive results are not listed. The source made the active and inactive calls. Unless noted, calls follow the shape of the dose curve; as a rule, active = well fitted curve in the direction sought with a large enough effect; inconclusive = small, poorly fitted or top-dose-only effect, or another doubt; inactive = no such curve, though single readings can be large; an effect the other way counts as inactive or inconclusive.

Test [1] is described as follows: qHTS for Inhibitors of Plasmodium falciparum (DD2) proliferation (AID 504314).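 Also: parasite DNA measured by SYBR Green fluorescence after red cell lysis.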 The procedure, abridged:
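Erythrocytes infected with P. falciparum Dd2 (0.3% parasitemia, 2.5% hematocrit) exposed to compound 72 h at 37C, 5% CO2. Parasite DNA quantified by SYBR Green fluorescence after saponin/Triton lysis overnight; normalized to 0.29 uM artemisinin and DMSO.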
On the technique in general: Quantitative high-throughput screening tests each substance at several concentrations.

Test [2] in a line: qHTS for Inhibitors of Plasmodium falciparum (GB4) proliferation (AID 504315). Also: nearly all actives have a fitted effect of over 50% in size. The essentials:
(§1)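 Erythrocytes infected with P. falciparum line (0.3% parasitemia, 2.5% hematocrit final) incubated with compounds 72 h at 37 °C, 5% CO2; SYBR Green lysis buffer added, fluorescence read next day. Normalized to 0.29 uM artemisinin and DMSO.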

Test [3] in a line: qHTS for Inhibitors of Plasmodium falciparum (7G8) proliferation (AID 504316). Also: series mostly up to about 6.7 µM; nearly all actives have a fitted effect of over 65% in size. The procedure, abridged: as §1
Test [4] is described as follows: qHTS for Inhibitors of Plasmodium falciparum (HB3) proliferation (AID 504318). Also: nearly all actives have a fitted effect of over 60% in size. The procedure, abridged:
as §1

Test [5] in a line: qHTS for Inhibitors of Plasmodium falciparum (CP250) proliferation (AID 504320). The essentials:
as §1

The target in test [6] is Atrial natriuretic peptide receptor 1 (Homo sapiens) (UniProt P16066). Nature of the test: Natriuretic polypeptide receptor (hNpr1) antagonism - Pilot CMLD screen (AID 1347052; calls by dose curve;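 also: cGMP level read as GloSensor luciferase luminescence after agonist stimulation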; also: potency is read from the fitted curve at half-maximal effect).
Atrial natriuretic peptide receptor 1 (Homo sapiens), sequence (P16066 whole entry, looked up): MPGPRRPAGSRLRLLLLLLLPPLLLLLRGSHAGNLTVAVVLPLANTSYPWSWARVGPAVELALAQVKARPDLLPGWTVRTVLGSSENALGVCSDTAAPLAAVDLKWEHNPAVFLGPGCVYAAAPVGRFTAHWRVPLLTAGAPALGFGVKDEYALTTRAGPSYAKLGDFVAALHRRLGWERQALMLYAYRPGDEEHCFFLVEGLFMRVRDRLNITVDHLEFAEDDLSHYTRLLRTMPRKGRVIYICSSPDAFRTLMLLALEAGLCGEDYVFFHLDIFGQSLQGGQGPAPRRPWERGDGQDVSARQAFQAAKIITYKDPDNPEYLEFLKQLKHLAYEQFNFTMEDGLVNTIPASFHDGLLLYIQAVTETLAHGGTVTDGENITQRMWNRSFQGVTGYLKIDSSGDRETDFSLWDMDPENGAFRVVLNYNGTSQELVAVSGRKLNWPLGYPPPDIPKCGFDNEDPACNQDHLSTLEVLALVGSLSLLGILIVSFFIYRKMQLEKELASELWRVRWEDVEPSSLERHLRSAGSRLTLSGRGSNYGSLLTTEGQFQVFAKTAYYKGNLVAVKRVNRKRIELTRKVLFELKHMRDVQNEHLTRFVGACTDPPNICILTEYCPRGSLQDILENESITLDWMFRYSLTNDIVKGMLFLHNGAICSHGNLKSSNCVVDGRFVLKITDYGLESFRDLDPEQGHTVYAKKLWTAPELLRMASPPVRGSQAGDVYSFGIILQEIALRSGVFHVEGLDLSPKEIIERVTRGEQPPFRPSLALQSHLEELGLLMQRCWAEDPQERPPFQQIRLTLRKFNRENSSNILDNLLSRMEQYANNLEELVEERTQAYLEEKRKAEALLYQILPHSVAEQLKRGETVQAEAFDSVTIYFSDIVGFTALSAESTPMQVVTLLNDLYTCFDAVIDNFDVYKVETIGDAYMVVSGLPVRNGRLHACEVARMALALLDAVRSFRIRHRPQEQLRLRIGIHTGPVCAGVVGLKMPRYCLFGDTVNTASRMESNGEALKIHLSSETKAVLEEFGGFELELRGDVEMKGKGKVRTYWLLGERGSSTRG

For the molecule `COC(=O)CC1c2ccccc2C(Cc2ccc(OC)cc2)C(C)N1C(=O)OC` (stereo unspecified), the Potency entry in test [1], in test [2], in test [3], in test [4], in test [5] and in test [6] was “inactive” in each case.
For `C[C@@H]1C=CCCO[C@]12C(=O)N(Cc1ccc(F)cc1)c1ccccc12`, the Potency entry in test [1], in test [2], in test [3], in test [4], in test [5] and in test [6] was “inactive” in each case.
For `COCCN1C(=O)N[C@@H](c2cccc(C(F)(F)F)c2)[C@H](C(C)=O)[C@H]1C`, the Potency entry in test [1], in test [2], in test [3], in test [4], in test [5] and in test [6] was “inactive” in each case.
As to `COC(=O)C1=C[C@]2(c3ccccc3C[C@H](OC)[C@@H]2C)[C@H]2C=C[C@H]1C2`, the Potency result in test [1], in test [2], in test [3], in test [4], in test [5] and in test [6] was “inactive” in each case.
For the molecule `C=CC[C@@](C(C)=O)(C(=O)OC)[C@@H](NC(=O)OC)c1ccccc1`, the Potency result in test [1], in test [2], in test [3], in test [4], in test [5] and in test [6] was “inactive” each time.
For the molecule `COc1ccc2c(c1)O[C@@H](c1ccc3c(c1)OCO3)[C@H](OC(=O)N[C@H](C)C1CCCCC1)C2=O`, the Potency result in test [1], in test [2], in test [3], in test [4], in test [5] and in test [6] was “inactive” throughout.
Turning to `C=C(C(C)=O)C(O)c1ccc([N+](=O)[O-])cc1` (stereo unspecified), the Potency result in test [1], in test [2], in test [3], in test [4] and in test [5] was “inactive” throughout. Moreover, the Potency in test [6] is 1.88 µM (active).
Turning to `COC(=O)[C@H](COC(C)(C)C)NC(=O)O[C@H]1C(=O)c2ccc(OC)cc2O[C@@H]1c1ccc2c(c1)OCO2`, the Potency result in test [1], in test [2], in test [3], in test [4], in test [5] and in test [6] was “inactive” each time.
Take `COCC(=O)N1CCc2nc(-c3ccccc3)c3c(c2C1)CO[C@@H](C)C3`: the Potency entry in test [1], in test [2], in test [3], in test [4], in test [5] and in test [6] was “inactive” each time.
For the molecule `C=CC1=C2C=C(C3CC3)N(CCN3CCOCC3)C=C2C(=O)C(C)(OC(=O)c2ccco2)C1=O` (stereo unspecified), the Potency result in test [1], in test [2], in test [3], in test [4], in test [5] and in test [6] was “inactive” throughout.
For `COC(=O)CCCC1=CC2=CC(=O)C(C)(OC(=O)c3cccs3)C(=O)C2=CN1CCN1CCOCC1` (stereo unspecified), the Potency result in test [1], in test [2], in test [3], in test [4], in test [5] and in test [6] was “inactive” each time.
In the case of `COCCN1C(=O)NC(c2cccc(F)c2)C(C(C)=O)=C1C` (stereo unspecified), the Potency entry in test [1], in test [2], in test [3], in test [4], in test [5] and in test [6] was “inactive” each time.
Turning to `CCN1C(=NCc2ccco2)N[C@@H](c2ccccc2)[C@H](C(=O)OC)[C@H]1C`, the Potency entry in test [1], in test [2], in test [3], in test [4], in test [5] and in test [6] was “inactive” in each case.
`C=CC[C@@H]1C=C[C@H](ON=C[C@@H](N[S+](=O)([O-])c2ccc(C)cc2)[C@H](C)C=CCC(=O)OC)[C@H](CO)O1`: the Potency entry in test [1], in test [2], in test [3], in test [4], in test [5] and in test [6] was “inactive” each time.
As to `O=C(NC(CC1=CCCCC1)c1ccccc1)C(F)(F)F` (stereo unspecified), the Potency entry in test [1], in test [2], in test [3], in test [4], in test [5] and in test [6] was “inactive” throughout.
As for `C[C@@H]1C=CCCO[C@]12C(=O)N(Cc1ccc(Br)cc1)c1cccc(Br)c12`, the Potency entry in test [1], in test [2], in test [3], in test [4], in test [5] and in test [6] was “inactive” in each case.
